The results in this text go back to paper PMC7862700, “An all-to-all approach to the identification of sequence-specific readers for epigenetic DNA modifications on cytosine”.

Holding throughout (test): DAPPL (digital affinity profiling via proximity ligation, sequencing); 10 mM Tris-HCl pH 7.5, 50 mM NaCl, 1 mM DTT, 4% glycerol, room temperature, 30 min; GST-TFs on glutathione beads, 16-mer random dsDNA library, 0.1% formaldehyde crosslink after washing; high values mean tight binding
Details in all cases: protein: recombinant; tags: N-terminal GST; dsDNA, one strand shown

The target of one assay is T1, FLI1 (Homo sapiens, UniProt Q01543 1-452).
T1 sequence: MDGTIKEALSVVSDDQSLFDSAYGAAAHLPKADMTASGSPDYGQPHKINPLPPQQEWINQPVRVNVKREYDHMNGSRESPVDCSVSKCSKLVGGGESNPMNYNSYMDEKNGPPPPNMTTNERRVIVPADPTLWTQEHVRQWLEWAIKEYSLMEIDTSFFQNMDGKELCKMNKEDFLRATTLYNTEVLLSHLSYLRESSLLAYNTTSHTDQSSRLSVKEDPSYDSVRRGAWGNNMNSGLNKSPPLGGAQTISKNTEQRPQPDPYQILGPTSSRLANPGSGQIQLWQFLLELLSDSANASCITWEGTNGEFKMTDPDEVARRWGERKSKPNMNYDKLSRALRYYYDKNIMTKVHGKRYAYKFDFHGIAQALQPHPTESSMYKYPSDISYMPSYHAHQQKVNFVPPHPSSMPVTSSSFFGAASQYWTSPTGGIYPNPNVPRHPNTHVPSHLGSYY
The essentials: (§1)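 The binding signal reported is, for every hexamer, its read frequency for a factor over its read frequency for the tag-only sample. Reads came from pools of yeast-expressed, GST-fused human transcription factors on glutathione beads, barcoded with DNA and mixed with that sample, which were incubated with 200 nmole of a random double-stranded 16-mer DNA library in Tris/NaCl/DTT/glycerol buffer at room temperature for 30 min. After washing, the pools were crosslinked with 0.1% formaldehyde, proximity-ligated with BsaI/T4 ligase for 1 h at 37 °C, PCR-amplified and sequenced on an Illumina NextSeq500.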

A further assay deals with T2, ELK1 (Homo sapiens, UniProt P19419 1-428).
T2 sequence: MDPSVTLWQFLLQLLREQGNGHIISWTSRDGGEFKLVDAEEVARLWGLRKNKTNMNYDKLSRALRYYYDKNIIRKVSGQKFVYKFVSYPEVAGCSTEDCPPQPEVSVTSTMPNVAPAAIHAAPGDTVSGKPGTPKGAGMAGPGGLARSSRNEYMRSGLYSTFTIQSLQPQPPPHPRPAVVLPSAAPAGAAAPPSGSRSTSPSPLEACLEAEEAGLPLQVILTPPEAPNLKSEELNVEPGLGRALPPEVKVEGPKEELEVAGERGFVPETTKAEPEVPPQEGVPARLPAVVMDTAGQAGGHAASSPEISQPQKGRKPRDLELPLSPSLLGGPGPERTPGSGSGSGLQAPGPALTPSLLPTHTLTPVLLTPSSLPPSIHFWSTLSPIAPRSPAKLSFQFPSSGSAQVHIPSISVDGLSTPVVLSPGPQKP
The essentials: as §1

In another assay the target is T3, GABPA (Homo sapiens, UniProt Q06546 1-454).
T3 sequence: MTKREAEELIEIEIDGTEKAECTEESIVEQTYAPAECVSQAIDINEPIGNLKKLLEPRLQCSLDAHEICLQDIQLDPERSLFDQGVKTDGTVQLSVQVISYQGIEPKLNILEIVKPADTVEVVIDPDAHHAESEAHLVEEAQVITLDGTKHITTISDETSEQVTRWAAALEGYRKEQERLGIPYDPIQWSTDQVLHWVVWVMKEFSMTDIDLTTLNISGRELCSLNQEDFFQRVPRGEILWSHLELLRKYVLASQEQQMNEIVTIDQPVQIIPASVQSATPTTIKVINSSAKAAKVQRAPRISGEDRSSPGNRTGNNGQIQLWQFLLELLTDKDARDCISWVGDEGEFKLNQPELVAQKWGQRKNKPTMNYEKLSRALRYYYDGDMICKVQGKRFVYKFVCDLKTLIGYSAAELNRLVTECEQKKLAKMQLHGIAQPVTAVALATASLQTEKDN
The essentials: as §1

A further assay has as its target T4, ERG (Homo sapiens, UniProt P11308 1-479).
T4 sequence: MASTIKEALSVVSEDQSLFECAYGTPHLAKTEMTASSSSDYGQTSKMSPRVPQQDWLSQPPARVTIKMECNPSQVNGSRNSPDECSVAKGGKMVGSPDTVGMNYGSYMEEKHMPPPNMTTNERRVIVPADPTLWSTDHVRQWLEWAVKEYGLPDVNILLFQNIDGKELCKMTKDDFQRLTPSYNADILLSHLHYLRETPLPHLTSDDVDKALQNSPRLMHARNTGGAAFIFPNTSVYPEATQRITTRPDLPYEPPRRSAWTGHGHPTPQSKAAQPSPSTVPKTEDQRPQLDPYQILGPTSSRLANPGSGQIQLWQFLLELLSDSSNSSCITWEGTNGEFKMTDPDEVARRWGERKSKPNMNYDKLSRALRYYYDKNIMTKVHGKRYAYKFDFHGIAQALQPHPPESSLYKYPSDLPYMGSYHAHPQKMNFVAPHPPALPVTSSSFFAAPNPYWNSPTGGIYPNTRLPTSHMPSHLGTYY
The essentials: as §1

Another assay concerns the target SPI1 (Homo sapiens, UniProt P17947 1-270). The essentials: as §1
For the next assay, the target named is SPIB (Homo sapiens, UniProt Q01892 1-262). The essentials: as §1
Sequence of SPIB (Q01892 whole entry): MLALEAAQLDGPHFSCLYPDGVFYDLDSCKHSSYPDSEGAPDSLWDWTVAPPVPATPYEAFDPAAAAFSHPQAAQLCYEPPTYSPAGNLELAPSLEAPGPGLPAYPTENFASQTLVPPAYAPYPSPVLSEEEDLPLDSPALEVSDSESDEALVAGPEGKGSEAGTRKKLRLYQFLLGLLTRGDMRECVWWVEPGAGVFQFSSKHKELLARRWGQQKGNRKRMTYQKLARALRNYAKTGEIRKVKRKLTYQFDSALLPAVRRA
Another assay deals with T5, FEV (Homo sapiens, UniProt Q99581 1-238).
T5 sequence: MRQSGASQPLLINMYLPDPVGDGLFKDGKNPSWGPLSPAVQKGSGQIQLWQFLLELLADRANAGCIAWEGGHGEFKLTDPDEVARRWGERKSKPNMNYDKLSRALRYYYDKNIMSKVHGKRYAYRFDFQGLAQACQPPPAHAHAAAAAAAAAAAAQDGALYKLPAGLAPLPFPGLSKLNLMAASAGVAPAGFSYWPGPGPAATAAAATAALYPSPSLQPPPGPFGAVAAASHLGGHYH
The essentials:
as §1

The target in a further assay is ETV5 (Homo sapiens, UniProt P41161 1-510). The essentials: as §1
Sequence of ETV5 (P41161 whole entry): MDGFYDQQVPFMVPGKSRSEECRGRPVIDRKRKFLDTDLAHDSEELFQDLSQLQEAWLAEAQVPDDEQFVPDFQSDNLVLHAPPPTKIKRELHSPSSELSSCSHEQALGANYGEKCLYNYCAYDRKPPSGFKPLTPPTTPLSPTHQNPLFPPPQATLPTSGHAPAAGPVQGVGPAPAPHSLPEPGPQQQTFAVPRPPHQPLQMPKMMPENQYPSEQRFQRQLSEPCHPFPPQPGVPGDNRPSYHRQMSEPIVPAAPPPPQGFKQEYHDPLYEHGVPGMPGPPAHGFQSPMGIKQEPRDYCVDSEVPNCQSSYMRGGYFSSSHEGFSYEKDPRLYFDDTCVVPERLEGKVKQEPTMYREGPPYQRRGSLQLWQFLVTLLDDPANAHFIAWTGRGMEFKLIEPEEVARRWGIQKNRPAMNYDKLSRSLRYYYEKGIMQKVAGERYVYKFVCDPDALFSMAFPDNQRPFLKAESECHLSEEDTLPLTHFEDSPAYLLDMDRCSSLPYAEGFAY
The next assay concerns the target T6, SPIC (Homo sapiens, UniProt Q8N5J4 1-248).
T6 sequence: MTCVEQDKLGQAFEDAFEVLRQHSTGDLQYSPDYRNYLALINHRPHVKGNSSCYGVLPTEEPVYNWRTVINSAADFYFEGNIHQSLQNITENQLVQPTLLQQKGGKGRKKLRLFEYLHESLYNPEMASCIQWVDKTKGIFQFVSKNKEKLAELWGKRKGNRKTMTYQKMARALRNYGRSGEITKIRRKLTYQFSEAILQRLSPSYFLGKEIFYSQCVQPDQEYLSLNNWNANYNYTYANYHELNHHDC
The essentials:
as §1

In another assay the target is ELF4 (Homo sapiens, UniProt Q99607 1-663). The essentials: as §1
Sequence of ELF4 (Q99607 whole entry): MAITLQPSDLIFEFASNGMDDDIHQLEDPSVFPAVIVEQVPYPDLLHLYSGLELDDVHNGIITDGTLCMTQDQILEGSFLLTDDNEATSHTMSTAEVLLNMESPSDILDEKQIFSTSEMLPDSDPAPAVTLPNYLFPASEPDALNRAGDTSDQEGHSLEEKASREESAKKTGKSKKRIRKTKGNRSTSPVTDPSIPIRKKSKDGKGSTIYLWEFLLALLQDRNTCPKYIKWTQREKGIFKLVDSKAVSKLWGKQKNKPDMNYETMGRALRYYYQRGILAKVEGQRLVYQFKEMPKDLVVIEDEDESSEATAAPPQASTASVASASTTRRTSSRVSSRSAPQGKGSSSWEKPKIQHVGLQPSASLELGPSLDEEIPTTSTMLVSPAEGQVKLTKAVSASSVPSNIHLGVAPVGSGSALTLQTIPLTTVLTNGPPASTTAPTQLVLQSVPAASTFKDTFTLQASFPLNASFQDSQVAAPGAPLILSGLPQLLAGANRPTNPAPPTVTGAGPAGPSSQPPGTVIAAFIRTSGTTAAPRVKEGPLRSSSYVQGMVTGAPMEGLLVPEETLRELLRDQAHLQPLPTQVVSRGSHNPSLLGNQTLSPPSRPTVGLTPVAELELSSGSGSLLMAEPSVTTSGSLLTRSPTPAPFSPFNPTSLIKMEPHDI
Another assay concerns the target T7, ELK4 (Homo sapiens, UniProt P28324-2 1-405).
T7 sequence: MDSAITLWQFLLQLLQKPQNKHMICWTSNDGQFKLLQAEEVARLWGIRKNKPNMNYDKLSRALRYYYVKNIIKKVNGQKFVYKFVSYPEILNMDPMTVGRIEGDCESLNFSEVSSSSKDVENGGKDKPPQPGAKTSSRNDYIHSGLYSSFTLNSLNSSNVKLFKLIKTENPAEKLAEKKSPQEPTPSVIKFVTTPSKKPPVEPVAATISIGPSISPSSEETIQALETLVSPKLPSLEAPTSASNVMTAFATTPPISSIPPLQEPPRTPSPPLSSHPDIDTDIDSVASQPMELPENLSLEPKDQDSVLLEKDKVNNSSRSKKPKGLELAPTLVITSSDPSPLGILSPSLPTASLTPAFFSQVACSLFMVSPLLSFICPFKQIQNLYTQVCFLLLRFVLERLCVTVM
The essentials:
as §1

A further assay addresses T8, ETV2 (Homo sapiens, UniProt O00321 1-342).
T8 sequence: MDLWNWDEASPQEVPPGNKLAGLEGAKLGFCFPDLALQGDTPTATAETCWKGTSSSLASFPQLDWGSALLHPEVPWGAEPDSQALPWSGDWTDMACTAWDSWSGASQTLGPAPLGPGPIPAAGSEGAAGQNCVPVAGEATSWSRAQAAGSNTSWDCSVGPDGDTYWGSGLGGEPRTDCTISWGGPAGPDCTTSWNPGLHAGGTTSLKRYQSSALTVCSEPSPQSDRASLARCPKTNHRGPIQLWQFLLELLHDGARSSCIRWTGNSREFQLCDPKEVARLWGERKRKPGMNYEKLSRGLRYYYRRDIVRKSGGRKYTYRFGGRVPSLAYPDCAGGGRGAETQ
The essentials:
as §1

A further assay has as its target T9, ELF3 (Homo sapiens, UniProt P78545 1-371).
T9 sequence: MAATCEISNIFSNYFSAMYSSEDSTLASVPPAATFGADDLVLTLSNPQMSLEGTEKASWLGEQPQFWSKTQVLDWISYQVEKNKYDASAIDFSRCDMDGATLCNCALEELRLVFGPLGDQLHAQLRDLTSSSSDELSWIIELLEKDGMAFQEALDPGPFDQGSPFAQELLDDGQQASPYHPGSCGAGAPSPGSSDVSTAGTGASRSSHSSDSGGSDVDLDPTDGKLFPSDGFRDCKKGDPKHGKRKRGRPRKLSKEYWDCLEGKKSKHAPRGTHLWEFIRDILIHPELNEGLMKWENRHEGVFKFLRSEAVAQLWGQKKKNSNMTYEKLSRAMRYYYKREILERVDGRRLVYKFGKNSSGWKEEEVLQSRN
The essentials: as §1

The next assay deals with CRX (Homo sapiens, UniProt O43186 1-299). The essentials:
as §1

A further assay addresses ETV1 (Homo sapiens, UniProt P50549 1-477). The essentials:
as §1

For another assay, the target named is ELF1 (Homo sapiens, UniProt P32519 1-619). The essentials: as §1
Sequence of ELF1 (P32519 whole entry): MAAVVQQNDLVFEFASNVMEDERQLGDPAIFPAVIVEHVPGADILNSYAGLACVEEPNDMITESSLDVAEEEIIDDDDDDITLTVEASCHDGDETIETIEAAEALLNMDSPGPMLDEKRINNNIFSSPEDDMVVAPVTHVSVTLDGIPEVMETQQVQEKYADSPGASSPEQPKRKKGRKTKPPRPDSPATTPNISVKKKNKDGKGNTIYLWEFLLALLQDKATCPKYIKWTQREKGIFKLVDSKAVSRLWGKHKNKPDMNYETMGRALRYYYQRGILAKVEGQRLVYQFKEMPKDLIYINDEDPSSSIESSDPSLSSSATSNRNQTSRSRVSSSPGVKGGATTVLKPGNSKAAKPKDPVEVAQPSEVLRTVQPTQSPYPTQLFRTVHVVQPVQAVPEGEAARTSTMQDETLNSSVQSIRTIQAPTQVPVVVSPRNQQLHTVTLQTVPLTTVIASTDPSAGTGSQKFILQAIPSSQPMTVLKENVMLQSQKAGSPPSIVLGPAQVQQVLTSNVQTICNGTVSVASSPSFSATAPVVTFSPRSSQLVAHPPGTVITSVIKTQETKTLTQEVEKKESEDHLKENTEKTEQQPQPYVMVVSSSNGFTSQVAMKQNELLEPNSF
The target in another assay is T10, EHF (Homo sapiens, UniProt Q9NZC4 1-300).
T10 sequence: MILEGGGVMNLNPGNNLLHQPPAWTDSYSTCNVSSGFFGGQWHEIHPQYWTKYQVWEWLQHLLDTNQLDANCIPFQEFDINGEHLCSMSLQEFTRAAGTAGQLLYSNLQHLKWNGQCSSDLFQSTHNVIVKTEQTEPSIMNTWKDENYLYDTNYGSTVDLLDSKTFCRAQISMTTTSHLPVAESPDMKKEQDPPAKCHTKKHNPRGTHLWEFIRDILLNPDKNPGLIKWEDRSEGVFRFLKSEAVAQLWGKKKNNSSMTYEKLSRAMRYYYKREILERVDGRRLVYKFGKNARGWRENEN
The essentials:
as §1

A further assay has as its target T11, ELK3 (Homo sapiens, UniProt P41970 1-407).
T11 sequence: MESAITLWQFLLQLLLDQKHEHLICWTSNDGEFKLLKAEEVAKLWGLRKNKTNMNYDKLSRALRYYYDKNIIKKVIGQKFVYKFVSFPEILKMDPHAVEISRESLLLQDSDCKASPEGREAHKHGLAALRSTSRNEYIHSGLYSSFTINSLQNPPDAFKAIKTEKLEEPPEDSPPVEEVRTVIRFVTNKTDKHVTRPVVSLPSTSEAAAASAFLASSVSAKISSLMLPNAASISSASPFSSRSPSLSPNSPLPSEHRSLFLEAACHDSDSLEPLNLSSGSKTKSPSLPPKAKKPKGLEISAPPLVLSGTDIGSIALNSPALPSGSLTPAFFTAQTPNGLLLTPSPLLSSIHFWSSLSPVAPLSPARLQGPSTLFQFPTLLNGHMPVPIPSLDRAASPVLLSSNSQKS
The essentials: as §1

Sequence of ETV1 (P50549 whole entry): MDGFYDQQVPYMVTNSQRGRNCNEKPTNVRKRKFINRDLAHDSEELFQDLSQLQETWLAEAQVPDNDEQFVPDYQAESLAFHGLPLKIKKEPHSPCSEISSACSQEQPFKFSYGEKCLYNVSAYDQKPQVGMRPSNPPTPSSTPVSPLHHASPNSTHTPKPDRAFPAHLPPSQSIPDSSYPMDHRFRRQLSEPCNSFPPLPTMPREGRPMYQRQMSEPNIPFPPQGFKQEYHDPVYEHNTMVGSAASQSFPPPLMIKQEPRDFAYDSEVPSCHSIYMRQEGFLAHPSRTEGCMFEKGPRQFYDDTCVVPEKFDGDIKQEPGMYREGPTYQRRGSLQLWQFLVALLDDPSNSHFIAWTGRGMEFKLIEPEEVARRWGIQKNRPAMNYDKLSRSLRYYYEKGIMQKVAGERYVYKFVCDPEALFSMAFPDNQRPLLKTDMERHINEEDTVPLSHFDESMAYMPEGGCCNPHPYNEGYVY
Sequence of CRX (O43186 whole entry): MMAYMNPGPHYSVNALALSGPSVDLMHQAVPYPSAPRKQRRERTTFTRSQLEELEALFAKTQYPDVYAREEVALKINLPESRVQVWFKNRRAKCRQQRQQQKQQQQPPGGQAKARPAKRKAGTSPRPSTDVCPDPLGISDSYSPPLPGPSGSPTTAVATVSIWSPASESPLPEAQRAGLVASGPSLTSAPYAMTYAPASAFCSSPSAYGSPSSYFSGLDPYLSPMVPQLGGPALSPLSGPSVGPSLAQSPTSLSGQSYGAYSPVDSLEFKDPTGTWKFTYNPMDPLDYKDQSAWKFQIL

For the sequence GGCTTG, the binding signal is 1.12 fold enrichment (6-mer frequency, TF over GST control) with FLI1; 1.04 fold enrichment (6-mer frequency, TF over GST control) with ELK1; 1.04 fold enrichment (6-mer frequency, TF over GST control) with GABPA; 1.09 fold enrichment (6-mer frequency, TF over GST control) with ERG; 1.02 fold enrichment (6-mer frequency, TF over GST control) in the assay with SPI1; 1.06 fold enrichment (6-mer frequency, TF over GST control) in the assay with SPIB. Moreover, the binding signal with FEV was 1.01 fold enrichment (6-mer frequency, TF over GST control); in the assay with ETV5, 1.01 fold enrichment (6-mer frequency, TF over GST control); with SPIC it was 1.12 fold enrichment (6-mer frequency, TF over GST control); with ELF4, 1.07 fold enrichment (6-mer frequency, TF over GST control); with ELK4, 1.12 fold enrichment (6-mer frequency, TF over GST control); with ETV2, 1.01 fold enrichment (6-mer frequency, TF over GST control). Further, the binding signal with ELF3 was 1.11 fold enrichment (6-mer frequency, TF over GST control); with CRX it was 1.06 fold enrichment (6-mer frequency, TF over GST control); in the assay with ETV1, 1.08 fold enrichment (6-mer frequency, TF over GST control).

Consider GCGCCT, for which the binding signal with FLI1 is 1.09 fold enrichment (6-mer frequency, TF over GST control); in the assay with ELK1, 1.19 fold enrichment (6-mer frequency, TF over GST control); in the assay with GABPA, 1.11 fold enrichment (6-mer frequency, TF over GST control); with ERG, 1.04 fold enrichment (6-mer frequency, TF over GST control); with ELF1 it was 1.1 fold enrichment (6-mer frequency, TF over GST control); in the assay with EHF, 1.05 fold enrichment (6-mer frequency, TF over GST control). Further, the binding signal is 1.12 fold enrichment (6-mer frequency, TF over GST control) in the assay with SPI1; 1.16 fold enrichment (6-mer frequency, TF over GST control) in the assay with SPIB; 1.05 fold enrichment (6-mer frequency, TF over GST control) with ELK3; 1.13 fold enrichment (6-mer frequency, TF over GST control) with FEV; 1.07 fold enrichment (6-mer frequency, TF over GST control) in the assay with ETV5; 1 fold enrichment (6-mer frequency, TF over GST control) with SPIC. Further, the binding signal with ELF4 was 1.07 fold enrichment (6-mer frequency, TF over GST control); with ELK4, 1.28 fold enrichment (6-mer frequency, TF over GST control); with ETV2, 1.13 fold enrichment (6-mer frequency, TF over GST control); in the assay with ELF3, 1.11 fold enrichment (6-mer frequency, TF over GST control); in the assay with ETV1 it was 1.17 fold enrichment (6-mer frequency, TF over GST control).
